HT1080 IDH1KD tx – kills HT-1080 cells with IDH1 knockdown; HT-1080 IDH1 knockdown viability, ATP luminescence, 48 h; Potency, µM (series often up to 46.1 µM), inactives show top-dose activity, negative = toxicity, usual class: cytotoxic; hit rate 2% among 360,000; AID 686971;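 further: potency means the concentration at half of the fitted maximal effect; 0% = DMSO wells and -100% = cell-free medium wells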
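Viability of IDH1-knockdown HT-1080 fibrosarcoma cells was assessed by CellTiter-Glo after 48 h at 37 °C with titrated compound; concentration-effect curves were classified by fit quality and response size.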
TDP1 cell noCPT – qHTS for Inhibitors of human tyrosyl-DNA phosphodiesterase 1 (TDP1): qHTS in cells in absence of CPT | Potency, µM (top dose mostly 46.2 µM), for the others: at the top dose activity change, negative = growth inhibition, most hits filed as inhibitors | hit rate 15% among 420,000 | DT40 Tdp1-/- hTDP1 cells, no CPT, ATP luminescence, 48 h; further: potency means the concentration at half of the fitted maximal effect; nearly all actives have a fitted effect of over 55% in size
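No-CPT arm: Tdp1-/-;hTDP1 DT40 cells (400/well) plus compounds, incubated ≥48 hr at 37 °C. Readout CellTiter-Glo luminescence.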
IL-1B inflam inh – blocks inflammasome-driven IL-1 beta release | THP-1 LPS/ATP IL-1B secretion, AlphaLISA, 16 h; stronger effect = lower value | activity change, % at 57.5 µM | hit rate 4.7% among 360,000 | AID 743279; in the data active means activity change below about -50%; inconclusive means mostly about -30% to -49%
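Secreted IL-1B measured by AlphaLISA bead assay after 16 h compound exposure of THP-1 cells; compounds (final up to 57.5 uM) added 1 h before LPS (250 ng/mL) and ATP (1.25 mM) stimulation; lower signal means less secretion.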
HT1080NT lethal – kills 2HG-producing HT-1080-NT fibrosarcoma cells; HT-1080-NT fibrosarcoma viability, CellTiter-Glo ATP luminescence, 48 h; Potency, µM (series often up to 46.1 µM), without a hit: at the highest dose activity, negative = less viability, hits mostly cytotoxic; hit rate 1.6% among 360,000;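 further: NT is the 2HG producing partner of a matched IDH1 knockdown line; potency means the concentration at half of the fitted maximal effect; 0% = DMSO-treated cells and -100% = media-only wells without cells; nearly all actives have a fitted effect of over 55% in size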
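Read-out is CellTiter-Glo luminescence after 10 minutes at room temperature, following 48 hours' compound treatment of HT-1080-NT cells (750 cells/well, RPMI, 5% FBS, 37 degrees C).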
TDP1 cell CPT – DT40-hTDP1 cell growth loss with CPT | AID 686979 | hit rate 12% among 420,000 | chicken DT40 Tdp1-/-;hTDP1 cells + 20 nM CPT, ATP luminescence, 48 h | Potency, µM (highest dose often 46.2 µM), for the others: at the top dose activity change, negative = growth inhibition, most hits filed as inhibitors; further: potency means the concentration at half of the fitted maximal effect; nearly all actives have a fitted effect of over 55% in size
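Chicken DT40 Tdp1-/- cells stably complemented with human TDP1 were seeded at 400 cells/well in medium containing 20 nM camptothecin, exposed to pin-transferred compounds, and grown at 37 °C for at least 48 hr. Viability was read as ATP luminescence.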
ELG1 repair inh – blocks ELG1-dependent DNA repair in HEK293T cells; HEK293T ELG1-luciferase reporter, luminescence, 16 h; DNA damage induced by 5-fluorouridine; Potency, µM (top dose mostly 46.1 µM), for inactives: at the top dose activity change, negative = inhibition, usual class: inhibitors; hit rate 2.3% among 330,000; AID 504467; further: potency means the concentration at half of the fitted maximal effect; nearly all actives have a fitted effect of over 55% in size
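Reporter activity after DNA damage by 5-fluorouridine is monitored. Compound-treated cells incubate 16 hr at 37 °C, then ONE-Glo is added for 30 min before luminescence reading.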
Active calls of the source: *. An excerpt weighted towards active compounds, which were near 19% of everything screened. Unless noted, the call rests on the fitted dose curve; in most records, active means well fitted curve in the direction sought with a large enough effect; inconclusive means small, poorly fitted or top-dose-only effect, or another doubt; inactive means no such curve, though single readings can be large; an effect the other way counts as inactive or inconclusive. Unless noted, on the % scale 0 is the no-effect control and ±100 the full control effect.

Screening O=C(O)c1ccc(Cl)c(S(=O)(=O)Nc2cccc(C(=O)Nc3cccc(C(F)(F)F)c3)c2)c1 returned HT1080 IDH1KD tx 0%, TDP1 cell noCPT -3%, IL-1B inflam inh 21, HT1080NT lethal 0%, TDP1 cell CPT 0% and ELG1 repair inh 2%.
Screening CCOc1ccc(C2=C(C(=O)CC)Sc3nncn3N2C(=O)CC)cc1 returned TDP1 cell noCPT inconclusive and TDP1 cell CPT 16µM*.
For CCCCN1C(=O)NC2NC(=O)NC21 (stereo unspecified) the results were HT1080 IDH1KD tx 8%, TDP1 cell noCPT -2%, IL-1B inflam inh -92*, HT1080NT lethal 7%, TDP1 cell CPT 3% and ELG1 repair inh 2%.
Screening CCOC1=C2CN(S(=O)(=O)c3ccc(C)cc3)[C@H](c3ccc(CC)cc3)C[C@@H]2N(S(=O)(=O)c2ccc(C)cc2)[C@H](c2ccccc2)C1 returned HT1080 IDH1KD tx 4%, TDP1 cell noCPT inconclusive, IL-1B inflam inh 20, HT1080NT lethal 5% and TDP1 cell CPT inconclusive.
For Cc1csc(NC(=O)CSc2nsc(SCC(=O)Nc3nc(C)cs3)c2C#N)n1 the results were HT1080 IDH1KD tx inconclusive, TDP1 cell noCPT 13µM*, IL-1B inflam inh -9, HT1080NT lethal -26%, TDP1 cell CPT 16µM* and ELG1 repair inh inconclusive.
`COCCNC(=O)C1(C)CCN(C(=O)c2ccc(C(F)(F)F)nc2C)C1` (stereo unspecified) gave HT1080 IDH1KD tx 12%, TDP1 cell noCPT 19%, IL-1B inflam inh 14, HT1080NT lethal inconclusive and TDP1 cell CPT 1%.
`Brc1ccc(N/N=C(/N=Nc2nn[nH]n2)c2ccccc2)cc1` gave HT1080 IDH1KD tx 2.9µM*, TDP1 cell noCPT 2.6µM*, IL-1B inflam inh 106, HT1080NT lethal inconclusive, TDP1 cell CPT 2.9µM* and ELG1 repair inh inconclusive.
c1ccc(COc2ccc(-c3cc4nc(NCCOc5ccccc5)ccn4n3)cc2)cc1 was read as HT1080 IDH1KD tx -21%, TDP1 cell noCPT inconclusive, IL-1B inflam inh 51, HT1080NT lethal -25% and TDP1 cell CPT 23µM*.
`COc1ccc(OC)c(CCNC(=O)Cn2nc(C)c3c(C)n(-c4ccc(C)cc4)nc3c2=O)c1` gave HT1080 IDH1KD tx -2%, TDP1 cell noCPT 15µM*, IL-1B inflam inh -67*, HT1080NT lethal -17%, TDP1 cell CPT -16% and ELG1 repair inh inconclusive.
CN(CC(=O)Nc1cccc(F)c1)C(=O)c1ccc(COc2ccccc2)cc1 was read as HT1080 IDH1KD tx -21%, TDP1 cell noCPT inconclusive, IL-1B inflam inh inconclusive, HT1080NT lethal 26µM*, TDP1 cell CPT inconclusive and ELG1 repair inh -19%.
C[C@@H]1CN([C@H](C)CO)C(=O)c2cc(Br)cnc2O[C@@H]1CN(C)C(=O)CC1CC1 was read as HT1080 IDH1KD tx 4%, TDP1 cell noCPT -19%, IL-1B inflam inh 17, HT1080NT lethal 7% and TDP1 cell CPT -1%.
For COc1ccc(CNC(=O)c2ccc(SC)cc2OC)cc1 the results were HT1080 IDH1KD tx -9%, TDP1 cell noCPT -18%, IL-1B inflam inh -6, HT1080NT lethal 0%, TDP1 cell CPT -28% and ELG1 repair inh -1%.
For COc1cccc(C=NNC(=S)NN=Cc2cccc(OC)c2OC)c1OC the results were HT1080 IDH1KD tx 3%, TDP1 cell noCPT 4.1µM*, IL-1B inflam inh 20, HT1080NT lethal -2% and TDP1 cell CPT 4.6µM*.
`CCOC(=O)c1nnn(-c2nonc2-n2cccc2)c1CCl` gave HT1080 IDH1KD tx inconclusive, TDP1 cell noCPT 6.5µM*, IL-1B inflam inh -117*, HT1080NT lethal inconclusive, TDP1 cell CPT 4.6µM* and ELG1 repair inh 0%.
`O=C(Nc1cccc(OCC(=O)N2CCOCC2)c1)c1ccc(C(F)(F)F)cc1` gave HT1080 IDH1KD tx -12%, TDP1 cell noCPT -29%, IL-1B inflam inh 16, HT1080NT lethal -10%, TDP1 cell CPT -15% and ELG1 repair inh -7%.
`O=C(C[n+]1cc(-c2ccc(Cl)cc2)n2c1CCC2)Nc1nc(-c2ccccc2)cs1` gave HT1080 IDH1KD tx -6%, TDP1 cell noCPT 5.8µM*, IL-1B inflam inh inconclusive, HT1080NT lethal 10%, TDP1 cell CPT inconclusive and ELG1 repair inh -18%.
`O=C(CCSCc1ccc(Cl)cc1)N1CCN(c2ccccc2F)CC1` gave TDP1 cell noCPT -5% and TDP1 cell CPT -12%.
For O=C(C[n+]1ccccc1Cl)c1ccc(I)cc1 the results were TDP1 cell noCPT inconclusive and TDP1 cell CPT -11%.
O=c1c(CCc2ccccc2)nc2cnc(N3CCOCC3)nc2n1Cc1ccc(F)cc1 was read as TDP1 cell noCPT -2% and TDP1 cell CPT -13%.
CC(O)CNCCCOc1ccc(Cl)cc1C(C)(C)C (stereo unspecified) was read as HT1080 IDH1KD tx inconclusive, TDP1 cell noCPT 13µM*, IL-1B inflam inh -66*, HT1080NT lethal 18µM*, TDP1 cell CPT 13µM* and ELG1 repair inh 0%.
Screening CC(=O)Nc1ccccc1-c1nc2ccccc2n(C(C)C(=O)Nc2cc(Cl)ccc2C)c1=O (stereo unspecified) returned TDP1 cell noCPT 26µM* and TDP1 cell CPT inconclusive.
CCC(C(=O)O)n1ccc2cc(S(=O)(=O)N3CCCCC3)ccc21 (stereo unspecified) was read as TDP1 cell noCPT -9% and TDP1 cell CPT -3%.
`N#Cc1c(-c2cccnc2)cc(-c2ccccc2)nc1N` gave HT1080 IDH1KD tx inconclusive, TDP1 cell noCPT inconclusive, IL-1B inflam inh 0, HT1080NT lethal 0%, TDP1 cell CPT -1% and ELG1 repair inh inconclusive.
Screening CC(C)(C)Nc1nc(Nc2ccc([N+](=O)[O-])cc2)nc(NC(C)(C)C)n1 returned HT1080 IDH1KD tx 18%, TDP1 cell noCPT 21µM*, IL-1B inflam inh -3, HT1080NT lethal -1%, TDP1 cell CPT 21µM* and ELG1 repair inh -12%.
